The results in this text go back to PubChem BioAssay (NCATS).

Values joined by “and” are separate entries in the source; they are usually repeats but may differ in a detail not shown here. Equal values may be shown once. Results filed as inconclusive are left out. Active and inactive are the calls of the source. Unless noted, calls follow the shape of the dose curve; as a rule, active = well fitted curve in the direction sought with a large enough effect; inconclusive = small, poorly fitted or top-dose-only effect, or another doubt; inactive = no such curve, though single readings can be large; an effect the other way counts as inactive or inconclusive.

Test [1] can be described thus: qHTS drug screen for cell cycle checkpoint inhibitors in PARPi-resistant BRCA-mutant ovarian cancer cell lines. (AID 1963452; calls by dose curve; also: potency is read from the fitted curve at half-maximal effect). The conditions noted are these: PEO1/OlaR viability, CellTiter-Glo luminescence, 96 h; for Z-AUC: stronger effect = lower value. The procedure, abridged:
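PEO1, PEO4 and PEO1/OlaR ovarian cancer cells, 600 per well, exposed 96 h at 37C to a dilution series. Viability read by CellTiter-Glo luminescence, normalized to DMSO and empty wells; activity summarized as Z-AUC.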
For orientation: In qHTS, concentration-response curves come from the screen itself.

Test [2] can be described thus: qHTS profiling for inhibitors of Plasmodium falciparum proliferation (AID 504749). Also: potency is read from the fitted curve at half-maximal effect.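 As to activity, negative = inhibition: 0% = DMSO vehicle and full inhibition = artemisinin control.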 As to all read-outs here: nearly all actives have a fitted effect of over 60% in size. As to conditions: P. falciparum in erythrocytes, SYBR Green DNA, 72 h; for activity, negative = inhibition: at 28.7 µM (top of the series). The procedure, abridged:
(§1)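 P. falciparum-infected erythrocytes (0.3% parasitemia, 2.5% hematocrit) incubated with compound 72 h at 37 C, 5% CO2. Parasite DNA detected by SYBR Green after lysis, overnight at room temperature; normalised to 0.29 uM artemisinin and DMSO.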

The next test concerns 3D7. Described as above. The conditions noted are these: P. falciparum in erythrocytes, SYBR Green DNA, 72 h; series mostly up to 28.7 µM. A digest of the protocol: as §1
The next test has as its system 7G8. The test is described as above. As to conditions: P. falciparum in erythrocytes, SYBR Green DNA, 72 h; series mostly up to 28.7 µM. A digest of the protocol:
as §1

In the next test the test system is AA1029. The test is described as above. The conditions noted are these: P. falciparum in erythrocytes, SYBR Green DNA, 72 h; series mostly up to 28.7 µM. A digest of the protocol: as §1
Another test deals with AS120. Described as above. The conditions noted are these: P. falciparum in erythrocytes, SYBR Green DNA, 72 h; series mostly up to 28.7 µM. A digest of the protocol: as §1
Another test deals with ATS189. Described as above. As to conditions: P. falciparum in erythrocytes, SYBR Green DNA, 72 h; series mostly up to 28.7 µM. A digest of the protocol: as §1
The next test deals with ATS95. Described as above. As to conditions: P. falciparum in erythrocytes, SYBR Green DNA, 72 h; series mostly up to 28.7 µM. A digest of the protocol: as §1
The next test has as its system C2A. Described as above. As to conditions: P. falciparum in erythrocytes, SYBR Green DNA, 72 h; series mostly up to 28.7 µM. A digest of the protocol: as §1
A further test has as its system CP185. The description is as above. The conditions noted are these: P. falciparum in erythrocytes, SYBR Green DNA, 72 h; series mostly up to 28.7 µM. A digest of the protocol:
as §1

The test system of the next test is CP191. The test is described as above. The conditions noted are these: P. falciparum in erythrocytes, SYBR Green DNA, 72 h; series mostly up to 28.7 µM. The procedure, abridged:
as §1

The test system of the next test is CP192. Described as above. As to conditions: P. falciparum in erythrocytes, SYBR Green DNA, 72 h; series mostly up to 28.7 µM. The procedure, abridged: as §1
The subject of another test is CP194. The description is as above. As to conditions: P. falciparum in erythrocytes, SYBR Green DNA, 72 h; series mostly up to 28.7 µM. A digest of the protocol: as §1
A further test has as its system CP201. The description is as above. As to conditions: P. falciparum in erythrocytes, SYBR Green DNA, 72 h; series mostly up to 28.7 µM. The procedure, abridged:
as §1

Test [3] is described as follows: KB-8-5-11 P-gp reporter qHTS against the NCATS DSHEA and TCM libraries (AID 1919977). Also: 0% is about no effect. The procedure, abridged:
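KB-8-5-11, 500 cells/well, DMEM/10% FBS without colchicine; 4 h attach; cpd titrations, 72 h, 37C/5% CO2; CellTiter-Glo, 30 min RT, luminescence.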

Test [4] can be described thus: qHTS Counterscreen for compound interference against the NCATS DSHEA and TCM libraries (AID 1919978).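 Also: compounds preincubated with 1 µM D-luciferin or buffer before detection reagent; % of control where 0% means no effect.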 The conditions noted are these: firefly luciferase detection reagent interference, luminescence. A digest of the protocol: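 Compounds, titrated from 19.5 nM to 39.8 uM final, were pinned onto 1 uM D-luciferin or plain 100 mM potassium phosphate. After 15 min at room temperature, luciferin detection reagent was added for 30 min before the luminescence read.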

Test [5] can be described thus: Dual reporter qHTS for agonist of Pregnane X Receptor (hPXR) against the NCATS DSHEA and TCM libraries: Fluorescence readout (AID 1920058). Also: 0% is about no effect. A digest of the protocol: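 HepG2 hPXR-Luc, 2000 cells/well, 5 h attach; cpds ~24 h, 37 °C/5% CO2; CellTiter-Fluor 1 h; fluor. Ex/Em 405/540 nm = viability.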
Test [6] addresses Nuclear receptor subfamily 1 group I member 2 (Homo sapiens) (UniProt O75469). The experiment in a line: Dual reporter qHTS for antagonist of Pregnane X Receptor (hPXR) against the NCATS DSHEA and TCM libraries: Luminescence Readout (AID 1920060).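 Also: HepG2 cells carrying hPXR luciferase reporter stimulated with rifampicin at 2 µM; 0% is about no effect.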 The procedure, abridged:
(§2)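 In antagonist mode, 2 uM rifampicin was added to hPXR-Luc HepG2 cells alongside test substances, incubated 24 h at 37 C; luminescence gave reporter activity, and CellTiter-Fluor fluorescence (405/540 nm) gave viability.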

The nature of test [7]: Dual reporter qHTS for antagonist of Pregnane X Receptor (hPXR) against the NCATS DSHEA and TCM libraries: Fluorescence Readout (AID 1920061). Also: 0% is about no effect. A digest of the protocol:
as §2

The mark [8] stands for this setting: measured here: PEO1 parental Z-AUC.

Chain of Nuclear receptor subfamily 1 group I member 2 (Homo sapiens) (O75469 whole entry, looked up): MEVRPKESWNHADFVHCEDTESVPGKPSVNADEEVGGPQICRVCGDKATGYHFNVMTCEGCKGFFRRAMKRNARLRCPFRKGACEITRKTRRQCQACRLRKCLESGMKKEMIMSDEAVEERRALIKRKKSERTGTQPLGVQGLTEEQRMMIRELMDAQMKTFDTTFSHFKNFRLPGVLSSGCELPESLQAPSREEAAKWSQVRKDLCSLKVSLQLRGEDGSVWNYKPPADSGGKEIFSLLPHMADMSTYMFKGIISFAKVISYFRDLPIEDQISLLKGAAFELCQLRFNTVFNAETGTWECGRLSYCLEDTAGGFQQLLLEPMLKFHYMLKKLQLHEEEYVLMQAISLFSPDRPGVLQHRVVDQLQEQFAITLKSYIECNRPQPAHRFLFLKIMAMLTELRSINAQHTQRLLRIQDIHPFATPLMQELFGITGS

As to `CCOc1ccccc1-n1c(C(C)N2CCN(C(=O)COc3ccc(Cl)cc3)CC2)nc2ccccc2c1=O` (configuration not stated), the Z-AUC is 0.23 (inactive) in test [1], 0.347 in test [1] (setting [8]) and -0.0275 in test [1] (measured here: PEO4 Z-AUC).
Consider `[O]=[Cr](=[O])([OH])[O][Cr](=[O])(=[O])[OH]`, for which the activity, negative = inhibition in test [2] (parasite line A) was -8.13% (inactive) and -2.73% (inactive); in [2] (parasite line B) it was -2.72% (inactive) and -3.46% (inactive). Also, the Potency entry in the test with 3D7, in the test on 7G8, in the test on AA1029, in the test on AS120, with ATS189 and in the test on ATS95 was “inactive” each time. Besides, the Potency entry with C2A, with CP185, in the test on CP191, in the test on CP192, with CP194 and in the test with CP201 was “inactive” each time.
For the compound `C/C(=C\c1csc(C)n1)[C@@H]1C[C@@H]2O[C@]2(C)CCC[C@H](C)[C@H](O)[C@@H](C)C(=O)C(C)(C)[C@@H](O)CC(=O)O1`, the Potency in test [1] is 0.0078 µM (active); in test [2] (parasite line A), 0.002 µM (active); in test [2] (parasite line B), 0.0035 µM (active); in the test on 3D7 it was 0.0032 µM (active); with AA1029 it was 0.0045 µM (active); in the test with AS120 it was 0.0025 µM (active). Besides, the Potency with ATS189 was 0.0071 µM (active); in the test on ATS95 it was 0.0035 µM (active); in the test on C2A it was 0.0045 µM (active); with CP185 it was 0.002 µM (active); with CP191, 0.0028 µM (active); in the test on CP192, 0.003 µM (active). Besides, in the test with CP194, the Potency is 0.0038 µM (active). The Z-AUC in test [1] (setting [8]) was -2.7; in [1] (measured here: PEO4 Z-AUC) it was -2.48.
Regarding `O=Cc1ccco1`, the outcome in [3], in test [5], in test [6] and in test [7] was inactive. Besides, in test [4], the max response was -3.87% (inactive). Further, the figures for the activity, negative = inhibition in [2] (parasite line A) and in [2] (parasite line B) were -15.5% (inactive) and 9.74% (inactive), respectively. The Potency entry in the test with 3D7, with 7G8, in the test with AA1029, in the test with ATS189, in the test with ATS95 and with C2A was “inactive” in each case. Also, the Potency entry in the test on CP185, in the test with CP191, in the test on CP192, with CP194 and in the test on CP201 was “inactive” each time.
Turning to `S=C=S`, the figures for the activity, negative = inhibition in test [2] (parasite line A) and in test [2] (parasite line B) were 2.86% (inactive) and 20.2% (inactive), respectively. The Potency entry in the test with 3D7, in the test with 7G8, with AA1029, in the test with AS120, with ATS189 and with ATS95 was “inactive” throughout. Besides, the Potency result with C2A, in the test on CP185, in the test with CP191, in the test on CP192, in the test with CP194 and in the test on CP201 was “inactive” each time.
`C[CH2][Hg][S]c1ccccc1C(=O)O`: the Potency is 2.82 µM (active) in test [2] (parasite line A); 3.16 µM (active) in [2] (parasite line B); 1.78 µM (active) in the test with 3D7; 1.12 µM (active) in the test on 7G8; 3.16 µM (active) in the test on AA1029; 3.16 µM (active) with AS120. For the same compound, the Potency is 3.55 µM (active) with ATS189; 2 µM (active) in the test on ATS95; 3.98 µM (active) in the test with C2A; 2 µM (active) with CP185; 3.55 µM (active) in the test on CP191; 4.78 µM (active) with CP192. Moreover, the Potency with CP194 is 3.01 µM (active); with CP201, 4.26 µM (active).
As to `CC(C)CCON=O`, the activity, negative = inhibition in test [2] (parasite line A) is -1.57% (inactive); in test [2] (parasite line B), -11.8% (inactive). In addition, the Potency entry with 3D7, with 7G8, in the test with AA1029, in the test on AS120, with ATS189 and in the test with ATS95 was “inactive” in each case. In addition, the Potency entry with C2A, in the test with CP185, in the test with CP191, in the test on CP192, in the test on CP194 and in the test with CP201 was “inactive” in each case.
